Most compounds without a hit are left out; they make up all but 1.3% or so of the library.
COUP-TFII inh: NR2F2 transcriptional activity inhibitors, primary screen, cell-based, luciferase reporter, HEK293T, luminescence | COUP transcription factor 2 (Homo sapiens), P24468 | HEK293T NGFI-A luciferase reporter | inhibition, % at 8.6 µM | 370,000 compounds, 0.7% hits | AID 686940, 2013;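 active means inhibition above a per-plate cutoff, mean inhibition of test wells between control levels plus 3 SD, cut at about 38% in these data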;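 further: cells cotransfected with COUP-TFII expression vector driving the NGFI-A reporter; 0% = median of COUP-TF2 test wells and 100% = reporter-only cells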
NCOA1 inh: SRC1 coactivator transcriptional activity inhibitors, primary screen, cell-based, luminescence; HEK293 GAL4-SRC1 luciferase reporter; inhibition, % at 3.6 µM; 360,000 compounds, 0.12% hits; AID 588354, 2011;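 active means inhibition above the campaign mean plus 3 SD, with each screening campaign given its own cutoff, cut at about 60% in these data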;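 further: 0% = DMSO treated cells and 100% = gossypol at 36 µM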
LRH-1 inv ag: LRH-1 (NR5A2) inverse agonists, primary screen, cell-based, luminescence, HEK293T, StAR-luciferase reporter; Nuclear receptor subfamily 5 group A member 2 (Homo sapiens), O00482; LRH-1 transfected, 24 h; inhibition, % at 3.6 µM; 360,000 compounds, 0.13% hits; AID 602396, 2012;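 active means inhibition above the mean inhibition of all tested compounds plus 3 SD, cut at about 73% in these data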;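 further: 0% = DMSO wells and 100% = reporter-only cells lacking LRH-1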
Target sequence (O00482 whole entry, looked up): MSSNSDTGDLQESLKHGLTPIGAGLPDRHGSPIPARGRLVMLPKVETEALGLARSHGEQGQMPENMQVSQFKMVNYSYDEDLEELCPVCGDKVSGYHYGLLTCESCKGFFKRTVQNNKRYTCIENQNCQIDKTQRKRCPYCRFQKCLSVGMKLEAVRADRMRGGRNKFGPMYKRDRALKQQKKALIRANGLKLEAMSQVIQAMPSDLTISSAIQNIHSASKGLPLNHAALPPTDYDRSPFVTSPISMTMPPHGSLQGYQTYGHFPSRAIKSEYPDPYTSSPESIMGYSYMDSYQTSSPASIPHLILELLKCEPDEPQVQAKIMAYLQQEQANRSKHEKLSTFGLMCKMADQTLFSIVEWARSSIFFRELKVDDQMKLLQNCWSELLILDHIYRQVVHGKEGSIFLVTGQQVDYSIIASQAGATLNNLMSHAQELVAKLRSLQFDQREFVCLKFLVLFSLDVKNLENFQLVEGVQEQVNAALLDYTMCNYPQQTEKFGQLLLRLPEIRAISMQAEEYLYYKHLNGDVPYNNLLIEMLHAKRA
Gli-Sufu antag: Gli-Sufu pathway antagonists, primary screen, luciferase luminescence, Sufu-KO-LIGHT cells, uHTS; Sufu-KO-LIGHT fibroblasts, Gli luciferase reporter luminescence; inhibition, % at 5 µM; 340,000 compounds, 0.74% hits;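 active means inhibition above about 55%, limit read from the data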;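 further: 0% = DMSO-treated cells and 100% = wells with medium but no cells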
SRC2 inh: inhibition of GAL4-SRC2 driven luciferase reporter, primary screen, SRC2 inhibitor project, cell-based, luminescence. Nuclear receptor coactivator 2 (Homo sapiens), Q15596. HEK293 GAL4-SRC2 luciferase reporter. inhibition, % at 9 µM. 370,000 compounds, 0.17% hits. AID 651957, 2012;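 active means inhibition above the mean inhibition of all tested compounds plus 3 SD, set per campaign, cut at about 52% in these data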;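 further: 0% = DMSO treated cells and 100% = cells given Gossypol at 36 µM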
SRC3 inh: SRC3 coactivator transcriptional activity inhibitors, primary screen, cell-based, luminescence; Nuclear receptor coactivator 3 (Homo sapiens), Q9Y6Q9; HEK293 GAL4-SRC3 luciferase reporter; inhibition, % at 3.6 µM; 360,000 compounds, 0.17% hits;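 active means inhibition above a per-campaign cutoff, the mean of all compounds plus 3 SD, cut at about 60% in these data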;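 further: 0% = DMSO-treated cells and 100% = gossypol-treated cells at 36 µM; higher means less SRC3-driven luciferase light from the GAL4 reporter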
Gli antag conf: Gli-SUFU pathway antagonists, confirmation, single concentration, luciferase luminescence, Sufu-KO-LIGHT cells; 2,500 compounds, 40% hits; shares compounds with Gli-Sufu antag; inhibition, % at 5 µM; Gli luciferase reporter;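 active means mean inhibition at 5 µM reaching about 45%, limit read from the data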;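 further: plate controls were DMSO-treated cells for no effect and wells lacking cells for full effect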
Gli cytotox: cytotoxicity in Sufu-KO-LIGHT cells, confirmation, cytotoxicity control for Gli-SUFU antagonist project, cell-based, ATP luminescence, single concentration | shares compounds with Gli-Sufu antag | cytotoxicity, % at 5 µM | 2,500 compounds, 32% hits;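 active means mean cytotoxicity at 5 µM above about 25%, limit read from the data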;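 further: cells exposed to compound overnight for roughly 16 to 18 hours; plate controls were DMSO wells with cells for no effect and medium without cells for full effect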
Wnt3a cs: Wnt3a reporter signal inhibition, confirmation, counter-screen for Gli-SUFU antagonist project, Wnt-LIGHT cells, luminescence, single concentration. shares compounds with Gli-Sufu antag. Wnt3a-driven luciferase reporter. inhibition, % at 6.25 µM. 2,500 compounds, 20% hits;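 active means mean inhibition above about 25%, limit read from the data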
* marks the source's active call; other numbers are inactive results; x = no result given.

SMILES	COUP-TFII inh	NCOA1 inh	LRH-1 inv ag	Gli-Sufu antag	SRC2 inh	SRC3 inh	Gli antag conf	Gli cytotox	Wnt3a cs
Cc1ccn(CCSCC(=O)O)n1	-1	-50	17	53	18	10	13	12	-7
Cc1ccc(NC(=O)c2cc3ccccc3oc2=O)cc1S(=O)(=O)N(C)C	x	85*	75*	78*	x	85*	89*	16	101*
COc1cc(C(C#N)N2CCOCC2)ccc1O (stereo not drawn)	-1	12	-5	55*	-21	9	21	9	3
O=C(CSCSCC(=O)NCC1CCCO1)NCC1CCCO1 (stereo not drawn)	11	-1	1	96*	-15	6	11	20	-16
COc1ccc(N/C(N)=N/c2nc(CSc3nnc(C)s3)cc(=O)[nH]2)cc1	23	-2	34	-4	-11	-18	x	x	x
O=C(c1ccccc1)c1ccc(O)c(O)c1O	1	-73	-3	5	0	3	x	x	x
CCCCOCC1CN(CCCC)S(=O)(=O)c2c(cccc2Sc2ccc(SC)cc2)O1 (stereo not drawn)	7	x	x	x	-40	x	x	x	x
CCOc1ccc(NS(=O)(=O)c2ccc3c(c2)N(C(C)=O)CCS3)cc1	15	12	1	55	9	22	14	4	9
COC(=O)c1cc(C)nc2c1C(=O)C(=O)C=C2N1CCOCC1	42*	62*	22	10	57*	71*	x	x	x
COc1cccc(/C=C2/Sc3ccc(C(=O)NC4CC4)cc3NC2=O)c1	23	x	x	x	-2	x	x	x	x
C#CCNC(=O)C[C@H]1C[C@@]2(C(=O)OC)C(=C[C@H](C3CCCC3)O[C@@H]2C)N(CCCCCCCC)C1=O	12	x	x	x	-5	x	x	x	x
C=CCNc1nc(-c2sc(NC(C)=O)nc2C)cs1	-36	-53	13	-63	-21	-28	x	x	x
CC1Cc2ccccc2N1C(=O)C1CCCN1S(=O)(=O)c1ccc(Cl)cc1 (stereo not drawn)	4	15	33	99*	12	0	20	14	-32
CCOC(=O)N1CCC(NC(=O)C2CCN(Cc3nc(-c4ccc(CC)cc4)oc3C)CC2)CC1	-6	-3	18	-12	16	-22	x	x	x
CS(=O)(=O)c1nc(S(=O)(=O)c2ccc(Cl)cc2)c(NCCCn2ccnc2)s1	-18	-39	14	57*	-10	16	11	6	3
COC(=O)[C@]12C[C@H](CC(=O)NCc3cccc4ccccc34)C(=O)N(Cc3ccc4c(c3)OCO4)C1=C[C@H](C(C)(C)C)O[C@@H]2C	7	x	x	x	-27	x	x	x	x
O=C(NCc1ccccc1)[C@@H]1CCCN1C(=O)[C@H]1CCCN1C(=O)c1cccc2ccccc12	4	x	x	x	-20	x	x	x	x
O=C(Nc1ccc(N2CCN(c3ccc(O)cc3)CC2)cc1)Oc1ccccc1	-15	-12	-13	11	9	13	x	x	x
c1ccc(CN2CCC(Nc3nc(-c4ccccc4)nc4ccccc34)CC2)cc1	-13	5	-7	2	16	3	x	x	x
O=C(Nc1ccc2oc(-c3ccncc3)nc2c1)c1ccccc1	6	-25	10	85*	-2	-4	21	1	-25
COc1cccc(-c2cnc(C(O)c3ccc(F)cc3C)[nH]2)c1 (stereo not drawn)	9	-9	2	x	-32	-6	x	x	x
C[C@@H]1CN([C@@H](C)CO)C(=O)CCCn2nncc2CO[C@H]1CN(C)CC1CC1	-2	x	x	x	-19	x	x	x	x

Compound activity (PubChem)
